From PubChem BioAssay (NCATS)
Records with an inconclusive call do not appear. Activity calls are given as the source filed them. Unless noted, the call rests on the fitted dose curve; in most records, active means well fitted curve in the direction sought with a large enough effect; inconclusive means small, poorly fitted or top-dose-only effect, or another doubt; inactive means no such curve, though single readings can be large; an effect the other way counts as inactive or inconclusive.

Key:
[1] = molecular target: Rap guanine nucleotide exchange factor 3 (Homo sapiens) (UniProt O95398); experiment: Confirmatory qHTS for antagonist of cAMP-regulated guanine nucleotide exchange factor 3 (EPAC1) (AID 1645880); conditions: EPAC1 Rap1B-BODIPY-GDP exchange, fluorescence; activity, negative = inhibition: at 115 µM (top of the series);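 further: plate controls were DMSO only for no effect and full effect of the ATA control for full effect; nearly all actives have a fitted effect of over 55% in size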
Sequence of Rap guanine nucleotide exchange factor 3 (Homo sapiens) (O95398 whole entry, looked up): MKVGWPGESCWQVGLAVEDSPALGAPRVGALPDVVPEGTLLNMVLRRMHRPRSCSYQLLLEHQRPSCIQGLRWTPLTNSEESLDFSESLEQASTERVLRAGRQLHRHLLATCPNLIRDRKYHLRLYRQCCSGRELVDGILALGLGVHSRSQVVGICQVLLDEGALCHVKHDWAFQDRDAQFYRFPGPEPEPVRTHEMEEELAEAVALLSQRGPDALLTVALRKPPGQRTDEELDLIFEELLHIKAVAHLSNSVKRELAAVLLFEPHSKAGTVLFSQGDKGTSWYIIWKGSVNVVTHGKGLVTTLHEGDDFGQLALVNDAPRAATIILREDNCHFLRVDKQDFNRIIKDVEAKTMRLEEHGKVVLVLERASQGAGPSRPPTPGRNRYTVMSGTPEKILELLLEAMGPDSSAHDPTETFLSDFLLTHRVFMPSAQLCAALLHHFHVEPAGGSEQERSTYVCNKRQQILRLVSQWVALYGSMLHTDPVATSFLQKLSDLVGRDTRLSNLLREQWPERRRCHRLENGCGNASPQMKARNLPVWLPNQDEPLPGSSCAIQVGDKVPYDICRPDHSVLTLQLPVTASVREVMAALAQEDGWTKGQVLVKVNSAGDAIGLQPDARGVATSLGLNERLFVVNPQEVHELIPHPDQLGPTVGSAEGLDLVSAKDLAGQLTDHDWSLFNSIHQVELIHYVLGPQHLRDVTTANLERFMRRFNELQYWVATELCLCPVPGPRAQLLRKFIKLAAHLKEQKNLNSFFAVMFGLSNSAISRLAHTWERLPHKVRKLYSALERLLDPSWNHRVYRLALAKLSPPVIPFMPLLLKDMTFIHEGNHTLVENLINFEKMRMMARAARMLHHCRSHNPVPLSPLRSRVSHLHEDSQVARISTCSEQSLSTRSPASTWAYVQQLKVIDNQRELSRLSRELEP
Summary of the method: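 Nucleotide exchange uses 100 nM EPAC1, 250 nM RAP1B-BODIPY-GDP and 50 uM GDP, with compounds in a concentration-titration series. After 5 min at room temperature, fluorescence (480 nm ex/540 nm em) is read every 5 min for 30 min. Data are normalized to control ATA and DMSO.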

[2] = molecular target: Rap guanine nucleotide exchange factor 3 (Homo sapiens) (UniProt O95398); experiment: Confirmatory qHTS for agonist of cAMP-regulated guanine nucleotide exchange factor 3 (EPAC1) (AID 1645881); further: nearly all actives have a fitted effect of over 75% in size; further: potency means the concentration at half of the fitted maximal effect;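 on activation: EPAC1 catalysed release of BODIPY-GDP from Rap1B seen as fluorescence loss; 100% = effect of cAMP agonist control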
[3] = molecular target: Rap guanine nucleotide exchange factor 4 (Homo sapiens) (UniProt Q8WZA2); experiment: Confirmatory qHTS for antagonist of cAMP-regulated guanine nucleotide exchange factor 4 (EPAC2) (AID 1645885); further: on the % scale 0 is the no-effect control and ±100 the full control effect; nearly all actives have a fitted effect of over 25% in size
Sequence of Rap guanine nucleotide exchange factor 4 (Homo sapiens) (Q8WZA2 whole entry, looked up): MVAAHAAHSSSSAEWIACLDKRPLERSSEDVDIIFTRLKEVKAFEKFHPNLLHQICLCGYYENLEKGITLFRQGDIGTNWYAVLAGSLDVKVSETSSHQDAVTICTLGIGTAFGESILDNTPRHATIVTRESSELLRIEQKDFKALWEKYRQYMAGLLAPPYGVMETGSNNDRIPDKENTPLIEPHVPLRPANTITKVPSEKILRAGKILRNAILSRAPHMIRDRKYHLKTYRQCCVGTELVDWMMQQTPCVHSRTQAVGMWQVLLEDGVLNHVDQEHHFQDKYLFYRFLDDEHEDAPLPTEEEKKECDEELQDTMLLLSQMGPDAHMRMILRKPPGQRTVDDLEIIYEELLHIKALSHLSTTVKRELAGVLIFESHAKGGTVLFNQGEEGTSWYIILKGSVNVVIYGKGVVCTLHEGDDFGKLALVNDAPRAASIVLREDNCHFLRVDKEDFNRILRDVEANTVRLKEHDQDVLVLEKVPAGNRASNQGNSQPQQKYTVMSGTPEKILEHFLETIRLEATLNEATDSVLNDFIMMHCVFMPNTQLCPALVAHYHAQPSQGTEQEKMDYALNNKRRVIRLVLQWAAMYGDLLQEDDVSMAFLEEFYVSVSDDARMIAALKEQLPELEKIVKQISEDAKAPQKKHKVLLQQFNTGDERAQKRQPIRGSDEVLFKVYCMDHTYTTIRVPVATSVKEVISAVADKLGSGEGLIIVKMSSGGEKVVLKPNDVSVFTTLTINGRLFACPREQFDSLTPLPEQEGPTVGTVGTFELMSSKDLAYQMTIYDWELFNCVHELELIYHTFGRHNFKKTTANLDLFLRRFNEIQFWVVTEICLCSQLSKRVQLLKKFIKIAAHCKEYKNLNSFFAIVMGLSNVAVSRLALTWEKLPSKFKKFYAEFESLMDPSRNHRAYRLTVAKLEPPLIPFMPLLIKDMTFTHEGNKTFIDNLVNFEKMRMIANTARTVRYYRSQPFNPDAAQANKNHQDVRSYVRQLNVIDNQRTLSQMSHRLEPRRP

[4] = molecular target: Rap guanine nucleotide exchange factor 3 (Homo sapiens) (UniProt O95398); experiment: Counterscreen qHTS for antagonist of cAMP-regulated guanine nucleotide exchange factor 3 (EPAC1) (AID 1645888);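 further: fluorescence loss as bound BODIPY-GDP is released from Rap1B; % of control where 0% means no effect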
Summary of the method: (§1)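 Rap1B-BODIPY-GDP 250 nM + GDP 50 uM; cpds 7-pt, final 9.74 nM–152 uM (activator mode) or from 7.32 nM upwards (inhibitor mode); RT; FI 480/540 nm at 5 and 30 min, then ± cAMP, reread.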

[5] = molecular target: Rap guanine nucleotide exchange factor 3 (Homo sapiens) (UniProt O95398); experiment: Counterscreen qHTS for agonist of cAMP-regulated guanine nucleotide exchange factor 3 (EPAC1) (AID 1645889); further: nearly all actives have a fitted effect of over 40% in size; further: potency means the concentration at half of the fitted maximal effect; on activation: % of control where 0% means no effect
Summary of the method: as §1

[6] = molecular target: Lysosomal acid glucosylceramidase (Homo sapiens) (UniProt P04062); experiment: Glucocerebrosidase-p2 (AID 348; in the data active means potency below about 10 µM; further: potency means the concentration at half of the fitted maximal effect); conditions: purified GBA, blue fluorogenic substrate, 40 min
Summary of the method: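 Compounds titrated from 0.6 nM upwards against 0.2 nM enzyme in pH 5.9 citric acid/KH2PO4, taurocholate, tween-20; blue fluorogenic substrate 80 uM, 40 min room temperature, stopped and read Ex 365/Em 440 for AC50.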

[7] = AP1 Signaling Pathway (AID 357; active means well fitted curve in either direction with a large enough effect, not every such curve was filed as active;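 further: ME-180 reporter cells stimulated with EGF at its EC50 level; on the % scale 0 is the no-effect control and ±100 the full control effect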); conditions: ME-180 AP-1-bla reporter, EGF-induced, beta-lactamase ratio, 5 h; at 7.69 µM (top of the series) unless noted
Summary of the method: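 A ratiometric CCF4 readout (405 nm excitation; 460 and 530 nm emission) quantified AP-1-driven beta-lactamase in ME-180 cells after 5 h with compound and EC50 EGF; AC50 values were derived for activators and inhibitors.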

[8] = molecular target: Cytochrome P450 1A2 (Homo sapiens) (UniProt P05177); experiment: p450-cyp1a2 (AID 410; calls by dose curve; further: potency means the concentration at half of the fitted maximal effect)
Summary of the method: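 Human CYP1A2 (20nM) demethylated Luciferin-ME at its Km (100uM) in 100mM KPO4. After 10 min compound preincubation, NADPH regeneration ran the reaction 60 min at room temperature. Luciferin was read by luminescence, normalized to 57 uM furafylline.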

[9] = NFAT Signaling Pathway (AID 444; active means well fitted curve in either direction with a large enough effect, not every such curve was filed as active;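 further: carbachol stimulus at about its EC50 of 1 µM final; on the % scale 0 is the no-effect control and ±100 the full control effect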); conditions: Jurkat NFAT-bla M1, carbachol, beta-lactamase ratio, 5 h; at 7.69 µM (top of the series) unless noted
Summary of the method: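 Read-out: CCF4 FRET ratio (460 nm/530 nm) after 1 h RT dye loading, used for %activity and AC50 from titration series. Cells: Jurkat NFAT-β-lactamase/M1 line, treated with compound plus 1 uM carbachol for 5 h, 37 °C.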

[10] = Stat Signaling Pathway (AID 446; active means well fitted curve in either direction with a large enough effect, not every such curve was filed as active;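 further: ME-180 cervical cancer cells given 40 pM IL-6 alongside compound; SIE-controlled beta-lactamase reporter measured as 460/530 nm FRET emission ratio; on the % scale 0 is the no-effect control and ±100 the full control effect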)
Summary of the method: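 ME-180 cells carrying a SIE-driven beta-lactamase reporter are stimulated with 40 pM IL-6 for 5 h at 37C in the presence of compound. The 460/530 nm FRET substrate ratio is read after 2.5 h at RT. Data are normalised to 300 pM IL-6 and to 125 nM JAK inhibitor controls.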

[11] = molecular target: Glucocorticoid receptor (Homo sapiens) (UniProt P04150); experiment: GR-GFP Redistribution (AID 450;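 active means compounds whose dose series gives a full or clear partial fitted curve of increased nuclear translocation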; further: potency means the concentration at half of the fitted maximal effect); conditions: U2OS GR-GFP nuclear translocation, laser cytometry, 2 h
Sequence of Glucocorticoid receptor (Homo sapiens) (P04150 whole entry, looked up, the tested form may be a part): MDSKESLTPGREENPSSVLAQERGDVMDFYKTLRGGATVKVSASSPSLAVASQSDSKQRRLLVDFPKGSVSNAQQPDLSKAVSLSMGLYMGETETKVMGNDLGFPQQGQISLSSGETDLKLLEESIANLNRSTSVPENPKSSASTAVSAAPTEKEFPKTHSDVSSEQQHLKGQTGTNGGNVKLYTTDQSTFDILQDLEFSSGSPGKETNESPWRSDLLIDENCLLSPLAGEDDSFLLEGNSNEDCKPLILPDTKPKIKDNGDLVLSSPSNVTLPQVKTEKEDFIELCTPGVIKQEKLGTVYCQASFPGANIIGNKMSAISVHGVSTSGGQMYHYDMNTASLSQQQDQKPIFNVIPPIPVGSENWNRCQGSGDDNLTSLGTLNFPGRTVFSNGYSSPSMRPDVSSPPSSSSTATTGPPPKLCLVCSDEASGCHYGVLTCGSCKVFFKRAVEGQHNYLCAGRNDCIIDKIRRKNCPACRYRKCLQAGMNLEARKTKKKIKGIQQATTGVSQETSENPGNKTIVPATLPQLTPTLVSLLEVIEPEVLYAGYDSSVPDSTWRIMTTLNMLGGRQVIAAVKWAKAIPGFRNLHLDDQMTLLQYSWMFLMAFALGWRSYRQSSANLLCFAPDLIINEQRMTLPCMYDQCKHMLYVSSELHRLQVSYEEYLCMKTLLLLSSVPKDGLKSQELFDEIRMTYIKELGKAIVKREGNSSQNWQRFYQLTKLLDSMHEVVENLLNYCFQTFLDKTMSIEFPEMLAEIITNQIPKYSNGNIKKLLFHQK

[12] = molecular target: Glucocorticoid receptor (Homo sapiens) (UniProt P04150); experiment: GR-EFC Redistribution (AID 451; calls by dose curve; further: potency means the concentration at half of the fitted maximal effect); conditions: CHO-K1 GR-EFC translocation, beta-gal luminescence, 2 h
Summary of the method: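 Translocation of GR-ED fusion to nuclear EA restores b-gal, read by luminescence after 1 h room-temperature detection. Engineered CHO-K1 biosensor cells, 1,000/well, exposed 2 h at 37 C to titrations up to 46 uM final.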

[13] = molecular target: Mitogen-activated protein kinase 10 (Mus musculus) (UniProt Q61831); experiment: JNK3 AlphaScreen Assay (AID 530; active means well fitted curve in either direction with a large enough effect, not every such curve was filed as active;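 further: kinase came from lysate of stimulated human HepG2 cells; signal reports phosphorylation of biotinylated GST-cJun 1-79 at Ser73 with 10 µM ATP; on the % scale 0 is the no-effect control and ±100 the full control effect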)
Summary of the method: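 Room-temperature AlphaScreen kinase assay; pre-activated HepG2 lysate as JNK3 source, biotin-GST-cJun(1-79) substrate, 10 uM ATP, compound 15 min preincubation.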

[14] = molecular target: 3',5'-cyclic-AMP phosphodiesterase 4B (Homo sapiens) (UniProt Q07343); experiment: qHTS Assay for Inhibitors of PDE-IV (AID 607; active means well fitted activation curve with a large enough effect in the main read-out, with a control signal flat, not every such curve was filed as active; further: % of control where 0% means no effect)
Sequence of 3',5'-cyclic-AMP phosphodiesterase 4B (Homo sapiens) (Q07343 whole entry, looked up): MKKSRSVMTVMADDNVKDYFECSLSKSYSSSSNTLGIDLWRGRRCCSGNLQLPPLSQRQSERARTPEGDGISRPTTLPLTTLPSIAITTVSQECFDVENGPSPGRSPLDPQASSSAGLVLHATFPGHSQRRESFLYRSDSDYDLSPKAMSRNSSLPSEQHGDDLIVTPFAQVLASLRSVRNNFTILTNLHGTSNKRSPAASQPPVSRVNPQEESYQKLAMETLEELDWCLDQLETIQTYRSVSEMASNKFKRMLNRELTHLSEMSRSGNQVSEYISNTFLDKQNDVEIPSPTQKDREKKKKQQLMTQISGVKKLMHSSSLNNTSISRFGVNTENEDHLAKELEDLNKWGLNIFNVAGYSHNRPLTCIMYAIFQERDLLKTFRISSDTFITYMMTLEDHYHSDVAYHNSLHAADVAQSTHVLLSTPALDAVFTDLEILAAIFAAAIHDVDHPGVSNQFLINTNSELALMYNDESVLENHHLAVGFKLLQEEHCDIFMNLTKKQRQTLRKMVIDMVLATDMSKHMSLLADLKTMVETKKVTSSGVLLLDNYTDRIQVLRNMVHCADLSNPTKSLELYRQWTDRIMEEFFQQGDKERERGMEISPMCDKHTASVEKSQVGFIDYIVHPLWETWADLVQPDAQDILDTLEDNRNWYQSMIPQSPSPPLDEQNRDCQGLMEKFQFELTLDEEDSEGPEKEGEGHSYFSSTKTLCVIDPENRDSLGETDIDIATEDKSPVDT
Summary of the method: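 HEK293 ACTOne cells with CNG channel (1000/well), endogenous PDE4; membrane potential dye, compounds up to 22.9 uM final. Fluorescence Ex 535/Em 590; RO 20-1724 (100 uM final) as reference.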

[15] = molecular target: Cytochrome P450 2C9 (Homo sapiens) (UniProt P11712); experiment: qHTS Assay for Inhibitors and Substrates of Cytochrome P450 2C9 (AID 883); further: potency means the concentration at half of the fitted maximal effect; nearly all actives have a fitted effect of over 60% in size
Summary of the method: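 Inhibition of CYP2C9 is scored as loss of luminescence, with 57uM sulphaphenazole defining 100% inhibition. Substrate Luciferin-H is used at 100uM, equal to its KM; enzyme at 10nM in 25mM KPO4, 60 min at 37C with NADPH regeneration.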

[16] = molecular target: Cytochrome P450 3A4 (Homo sapiens) (UniProt P08684); experiment: qHTS Assay for Inhibitors and Substrates of Cytochrome P450 3A4 (AID 884); further: potency means the concentration at half of the fitted maximal effect; nearly all actives have a fitted effect of over 50% in size
Sequence of Cytochrome P450 3A4 (Homo sapiens) (P08684 whole entry, looked up): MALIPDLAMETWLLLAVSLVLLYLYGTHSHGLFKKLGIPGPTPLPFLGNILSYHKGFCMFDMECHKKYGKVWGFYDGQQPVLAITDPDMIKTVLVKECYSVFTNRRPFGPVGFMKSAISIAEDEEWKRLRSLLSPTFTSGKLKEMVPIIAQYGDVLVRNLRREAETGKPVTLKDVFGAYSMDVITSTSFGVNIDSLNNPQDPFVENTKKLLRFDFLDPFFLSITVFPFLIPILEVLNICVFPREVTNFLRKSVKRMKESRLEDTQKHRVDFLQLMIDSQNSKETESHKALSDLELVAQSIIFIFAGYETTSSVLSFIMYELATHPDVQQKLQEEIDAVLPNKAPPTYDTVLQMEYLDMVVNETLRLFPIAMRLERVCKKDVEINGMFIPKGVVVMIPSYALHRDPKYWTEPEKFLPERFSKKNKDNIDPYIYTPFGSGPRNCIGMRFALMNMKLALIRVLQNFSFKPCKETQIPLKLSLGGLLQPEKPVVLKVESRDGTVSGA
Summary of the method: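 20 nM human CYP3A4 with 25 uM Luciferin-PPXE (at KM) in 200 mM KPO4, preincubated 10 min with compound; NADPH regeneration started a 60 min RT reaction. Luciferin detected by luminescence, normalized to 57 uM ketoconazole as full inhibition.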

[17] = molecular target: Cytochrome P450 3A4 (Homo sapiens) (UniProt P08684); experiment: qHTS Assay for Activators of Cytochrome P450 3A4 (AID 885); further: nearly all actives have a fitted effect of over 65% in size
Summary of the method: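 Human CYP3A4 (20 nM) with Luciferin-PPXE at 25 uM (its KM) in 200 mM KPO4; 10 min compound preincubation, then NADPH regeneration and 60 min reaction at RT. Luciferin read by luminescence; normalized to 57 uM ketoconazole full inhibition.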

[18] = molecular target: Cytochrome P450 2D6 (Homo sapiens) (UniProt P10635); experiment: qHTS Assay for Inhibitors and Substrates of Cytochrome P450 2D6 (AID 891); further: potency means the concentration at half of the fitted maximal effect; nearly all actives have a fitted effect of over 60% in size
Summary of the method: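 Human CYP2D6 (5 nM) with 30 uM Luciferin-ME EGE (at Km) in 100 mM KPO4, compound preincubated 10 min, then NADPH regeneration system for 60 min at room temperature. Luciferin read by luminescence; normalized to 1.43 uM quinidine.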

[19] = molecular target: Cytochrome P450 2C19 (Homo sapiens) (UniProt P33261); experiment: qHTS Assay for Inhibitors and Substrates of Cytochrome P450 2C19 (AID 899); further: potency means the concentration at half of the fitted maximal effect; nearly all actives have a fitted effect of over 60% in size
Sequence of Cytochrome P450 2C19 (Homo sapiens) (P33261 whole entry, looked up): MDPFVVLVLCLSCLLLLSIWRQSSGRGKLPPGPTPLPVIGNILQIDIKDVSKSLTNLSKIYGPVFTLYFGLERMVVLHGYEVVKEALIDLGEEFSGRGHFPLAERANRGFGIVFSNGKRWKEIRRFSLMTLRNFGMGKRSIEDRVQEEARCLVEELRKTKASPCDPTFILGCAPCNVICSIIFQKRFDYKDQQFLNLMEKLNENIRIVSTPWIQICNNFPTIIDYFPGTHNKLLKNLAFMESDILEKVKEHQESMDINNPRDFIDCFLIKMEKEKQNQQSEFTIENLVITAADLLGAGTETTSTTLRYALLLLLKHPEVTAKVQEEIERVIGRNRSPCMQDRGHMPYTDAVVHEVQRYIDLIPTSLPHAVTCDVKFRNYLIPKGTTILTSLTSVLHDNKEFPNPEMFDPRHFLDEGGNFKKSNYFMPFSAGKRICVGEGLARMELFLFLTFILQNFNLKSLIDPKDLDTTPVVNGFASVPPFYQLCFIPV
Summary of the method: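 5nM enzyme + 10uM Luciferin-H EGE (=KM), 50mM KPO4; cpd pin-transferred, 10 min 37C; NADPH regen, 60 min 37C; stopped w/ luciferin detection reagent, 20 min; luminescence. Normalized to 57uM ketoconazole (AC100).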

[20] = molecular target: Dual specificity protein kinase CLK4 (Homo sapiens) (UniProt Q9HAZ1); experiment: qHTS Assay for Inhibitors of CDC-like Kinase 4 (Kinase-Glo Assay) (AID 1770); further: potency means the concentration at half of the fitted maximal effect; nearly all actives have a fitted effect of over 65% in size
Sequence of Dual specificity protein kinase CLK4 (Homo sapiens) (Q9HAZ1 whole entry, looked up): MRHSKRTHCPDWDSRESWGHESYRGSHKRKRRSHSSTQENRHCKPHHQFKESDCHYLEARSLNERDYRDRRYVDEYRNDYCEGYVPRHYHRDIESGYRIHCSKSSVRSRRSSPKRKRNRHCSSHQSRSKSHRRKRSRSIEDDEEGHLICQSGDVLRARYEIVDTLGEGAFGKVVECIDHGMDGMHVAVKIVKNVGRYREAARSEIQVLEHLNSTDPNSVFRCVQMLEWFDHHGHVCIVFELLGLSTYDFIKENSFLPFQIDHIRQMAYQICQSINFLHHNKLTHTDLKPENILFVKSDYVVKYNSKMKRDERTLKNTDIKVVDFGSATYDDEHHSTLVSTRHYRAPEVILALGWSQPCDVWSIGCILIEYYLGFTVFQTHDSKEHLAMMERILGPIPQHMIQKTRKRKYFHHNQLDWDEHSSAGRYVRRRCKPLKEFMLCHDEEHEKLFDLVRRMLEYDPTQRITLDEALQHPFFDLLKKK
Summary of the method: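 Luminescent ATP-depletion read-out (Kinase-Glo) after 4.5 h room-temperature reaction of Clk4 (25 nM final) with RS peptide (100 uM) and ATP (1 uM), pH 7.5 Tris buffer with MgCl2 and DTT.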

[21] = molecular target: Dual specificity protein kinase CLK4 (Homo sapiens) (UniProt Q9HAZ1); experiment: qHTS Assay for Inhibitors of CDC-like Kinase 4 (ADP-Glo Assay) (AID 1771); further: potency means the concentration at half of the fitted maximal effect; nearly all actives have a fitted effect of over 70% in size
Summary of the method: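 Clk4 (25 nM) was incubated 1 hr at room temperature with 100 uM RS repeat peptide and 1 uM ATP in buffer with 2 mM MgCl2, 0.5 mM EGTA, 2.5 mM DTT. ADP formed was quantified by ADP-Glo luminescence.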

[22] = molecular target: Ubiquitin carboxyl-terminal hydrolase 1 (Homo sapiens) (UniProt O94782); experiment: Inhibitors of USP1/UAF1: Pilot qHTS (AID 504865);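 further: rhodamine fluorescence freed from ubiquitin-rhodamine substrate followed over time; top concentration of the series differs between compounds; on the % scale 0 is the no-effect control and ±100 the full control effect; nearly all actives have a fitted effect of over 35% in size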
Summary of the method: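 Deubiquitinase activity followed as kinetic rhodamine fluorescence release from 150 nM Ub-Rho. 1 nM USP1/UAF1 with compound, after 15 min room-temperature preincubation, in HEPES pH 7.8 buffer containing TCEP, EDTA, BSA and Tween-20.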

[23] = molecular target: Tyrosyl-DNA phosphodiesterase 1 (Homo sapiens) (UniProt Q9NUW8); experiment: Confirmation Assay for Inhibitors of Tyrosyl-DNA Phosphodiesterase (TDP1) (AID 489007); conditions: recombinant human TDP1 enzymatic activity, dose-response; further: potency means the concentration at half of the fitted maximal effect; nearly all actives have a fitted effect of over 40% in size
Summary of the method: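 Recombinant E. coli-expressed Tdp1 (1 nM final) was preincubated with compounds 15 min at room temperature, then reacted 5 min with 15 nM 5'-biotin/3'-phosphotyrosine-FITC DNA substrate; cleavage read as loss of AlphaScreen signal (10 ug/ml beads, 10 min).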

COC(=O)c1c(NC(=O)c2ccc(S(=O)(=O)N3CCCCC3C)cc2)sc2c1CCN(C(C)C)C2 (centres undefined)
inactive: Potency [1] | Potency [3] | Potency [4]
active: Potency [2] 112 µM | Potency [5] 79.4 µM

COc1ccc2[nH]cc(CCNc3ncncc3-c3ccccc3Cl)c2c1
active: Potency [8] 0.631 µM | Potency [15] 0.199 µM | Potency [16] 0.398 µM | Potency [18] 0.631 µM | Potency [19] 0.0631 µM | Potency [20] 12.6 µM | Potency [21] 10 µM
inactive: Potency [6] > 11.4 µM | activity change, negative = inhibition [7] -12.3% | activity change, negative = inhibition [9] -11.6% | outcome [10] | Potency [11] > 46 µM | Potency [12] > 46 µM | Potency [13] | Potency [14] | outcome [17] | Potency [22]

CN(Cc1ccccc1)c1nc(-c2ccc(F)cc2)cc(C(F)(F)F)n1
active: Potency [23] 28.2 µM

Cc1cc(C)c(C(=O)c2ccccc2)c(C)c1
inactive: Potency [1] | Potency [2] | Potency [4] | Potency [5]

CC(OC(=O)c1ccccc1Oc1ccccc1)C(=O)NC1CC1 (centres undefined)
inactive: Potency [1] | Potency [2] | Potency [4] | Potency [5]

CCCNC(=O)c1ccc(N2CCC3(CC2)CC(c2ccccc2)=NO3)c(NC(=O)c2ccccc2)c1
inactive: Potency [1] | Potency [2] | Potency [4] | Potency [5]

COC(=O)c1ccc2nc(C3CCCCC3)c(Cc3ccccc3)n2c1
inactive: Potency [1] | Potency [2] | activity change, negative = inhibition [4] 6.26% [at 30.8 µM] | activation [5] 9.29% [at 30.8 µM]

Cc1cc(C)c2c(c1)OC(=O)CC2c1ccccc1C (centres undefined)
inactive: Potency [1] | Potency [2] | Potency [4] | Potency [5]

COC(=O)c1ccc2nc(-c3ccc(Cl)cc3)c(CC3CCCCC3)n2c1
inactive: Potency [1] | Potency [2] | Potency [4] | Potency [5]

COc1ccc2cc(S(=O)(=O)N3CCCC3)ccc2c1
inactive: Potency [1] | Potency [2] | activity change, negative = inhibition [4] -17.9% [at 30.8 µM] | activation [5] 13.3% [at 30.8 µM]

COC(=O)c1cn(C(=O)c2ccc(C)cc2C)c2ccccc12
inactive: Potency [1] | Potency [2] | Potency [4] | Potency [5]

COc1ccc(-c2noc(CN(C(=O)c3c(-c4ccccc4Cl)noc3C)C(C)C)n2)cc1
inactive: Potency [1] | Potency [2] | Potency [4] | Potency [5]
